Assay outcomes from PubChem.
HT1080 IDH1KD tx – qHTS for induction of synthetic lethality in tumor cells producing 2HG: qHTS for the HT-1080-IDH1KD cell line; HT-1080 IDH1 knockdown viability, ATP luminescence, 48 h; Potency, µM (highest dose often 46.1 µM), for the others: at the top dose activity, negative = toxicity, usual class: cytotoxic; 2% of 360,000 active; AID 686971, 2013;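 further: 0% = DMSO wells and -100% = cell-free medium wells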
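IDH1KD HT-1080 cells, 750/well, RPMI + 5% FBS; compound pinned after 2 h settling; 48 h, 37 °C; CellTiter-Glo luminescence; % activity normalised to DMSO and no-cell wells; curves fitted, classed by r2 and efficacy.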
KB-3-1 tox – qHTS assay for MDR1-selective chemotherapeutics: Primary screen using the parental adenocarcinoma cell KB-3-1. KB-3-1 viability, CellTiter-Glo ATP luminescence, 72 h. Potency, µM (highest dose often 46.1 µM), hits mostly cytotoxic. 1.4% of 400,000 active. AID 1347075, 2019; further: on the % scale 0 is the no-effect control and ±100 the full control effect; nearly all actives have a fitted effect of over 60% in size
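Parental KB-3-1 adenocarcinoma cells in phenol-red-free DMEM with 10% FBS were pin-treated with compounds at several concentrations, incubated 72 h at 37 °C, and viability read by CellTiter-Glo luminescence; concentration-effect curves were fitted after normalization.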
HT1080-NT tox – qHTS for induction of synthetic lethality in tumor cells producing 2HG: qHTS for the HT-1080-NT fibrosarcoma cell line; Potency, µM (doses to about 46.1 µM), inactives show at the top dose activity, negative = less viability, actives largely listed as cytotoxic; HT-1080-NT fibrosarcoma viability, CellTiter-Glo ATP luminescence, 48 h; 1.6% of 360,000 active;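 further: NT is the 2HG producing partner of a matched IDH1 knockdown line; 0% = DMSO-treated cells and -100% = media-only wells without cells; nearly all actives have a fitted effect of over 55% in size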
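Viability by CellTiter-Glo luminescence after 48 h compound exposure at 37C of HT-1080-NT cells (750/well, RPMI, 5% FBS). % activity scaled between DMSO wells and medium-only wells, then curve-fitted and categorized by curve class.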
KB-V1 cytotox – qHTS assay for MDR1-selective chemotherapeutics: Primary screen using the drug-selected MDR subline cells KB-V1; 3.4% of 400,000 active; AID 1347076, 2019; Potency, µM (doses to about 46.1 µM), most hits filed as cytotoxic; KB-V1 MDR cells viability, CellTiter-Glo, 72 h; further: on the % scale 0 is the no-effect control and ±100 the full control effect; nearly all actives have a fitted effect of over 60% in size
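Cells of the MDR subline KB-V1 are plated, dosed with compound at multiple concentrations, and incubated 72 h at 37 degrees C; CellTiter-Glo is then added and luminescence read after 10 min.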
SW480 rerep – A quantitative high throughput screen for small molecules that induce DNA re-replication in SW480 colon adenocarcinoma cells; SW480 DNA re-replication, Hoechst DNA content imaging, 48 h; Potency, µM (top dose mostly 46.1 µM), without a hit: top-dose re-replication activation, actives largely listed as activators; 1.8% of 340,000 active; AID 624297, 2012; further: % of control where 0% means no effect; nearly all actives have a fitted effect of over 55% in size
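First, 250 cells per well were seeded. Next, compound or vehicle (23 nL) was pinned in, plates sat 48 hr at 37 C. Finally Hoechst was added for 40 min before fluorescence scanning.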
MCF10A rerep – A quantitative high throughput screen for small molecules that induce DNA re-replication in MCF 10a normal breast cells. MCF 10A DNA re-replication, Hoechst nuclear intensity, 48 h. Potency, µM (titrated, usually from 46.1 µM), for inactives: at the highest dose activity, positive = re-replication, usual class: activators. 2.9% of 350,000 active; further: % of control where 0% means no effect; nearly all actives have a fitted effect of over 50% in size
An asterisk follows results filed as active; i = inactive; ? = inconclusive; . = not tested or not shown; [ ] = remark or other dose. Rows were chosen to be rich in hits. Some 8% of all compounds tested hit in one or more screens of this group. The call rests on the fitted dose curve; in most records, active means well fitted curve in the direction sought with a large enough effect; inconclusive means small, poorly fitted or top-dose-only effect, or another doubt; inactive means no such curve, though single readings can be large; an effect the other way counts as inactive or inconclusive. Potency means the concentration at half of the fitted maximal effect.

SMILES | HT1080 IDH1KD tx | KB-3-1 tox | HT1080-NT tox | KB-V1 cytotox | SW480 rerep | MCF10A rerep
S=C(NCCc1ccccn1)Nc1ccccc1Cl | 7.0% | i | 12.8% | i | 9.2µM* | 14.3%
CCOc1ccc(C=NNC(=O)c2cccc3ccccc23)cc1OCC | 15.0% | i | -0.9% | 23.1µM* | -3.6% | 8.9%
CCOC(=O)C1CCN(CC(=O)c2c(C)[nH]c3cc(C)ccc23)CC1 | -3.5% | i | -1.2% | i | -0.2% | -0.9%
CCOC(=O)c1sc(N2C(=O)c3oc4cc(C)c(C)cc4c(=O)c3C2c2ccc(C)cc2)nc1C (stereo not drawn) | . | i | . | i | . | .
COC(=O)c1ccc(/C=C(\C#N)c2nc3ccccc3s2)cc1 | 9.9% | i | 12.0% | i | -2.9% | ?
COc1cc2c(cc1OC)C(C1C(=O)CCCC1=O)N(C(=O)CCl)CC2 (stereo not drawn) | 0.4% | i | 3.4% | i | -8.4% | 8.8%
COC(C[C@@H]1O[C@H]1C(=O)[C@@H](C)OCc1ccccc1)OC | 1.5% | ? | 2.3% | i | 23.1µM* | ?
O=C(O)c1ccc2[nH]c3c(c2c1)CSCC3 | 11.0% | i | 11.4% | i | -4.0% | -4.6%
COCc1ccc(C(=O)N2CCCC(CCC(=O)NCc3ccccc3F)C2)o1 (stereo not drawn) | ? | ? | 14.6µM* | ? | 11.6µM* | 13µM*
Cc1cc(-c2ccccc2)nc(SCC(=O)c2cccc([N+](=O)[O-])c2)n1 | ? | i | ? | ? | 16.4µM* | ?
CC(=O)c1c(C)[nH]c(-c2ccccc2)c1C | -1.9% | i | -0.9% | i | -2.5% | 3.4%
CCC1CCCCN1S(=O)(=O)c1ccc(N2CCCCS2(=O)=O)cc1 (stereo not drawn) | . | i | . | i | . | .
Cn1c(=O)c2cc(NC(=O)NCc3ccc(F)cc3)ccc2n1C/C=C/c1ccccc1 | ? | ? | ? | i | . | .
O=C(c1ccc(Cl)c(Cl)c1)N1CCC(=O)N(C(COCc2cccc(Cl)c2)Cc2ccccc2)CC1 (stereo not drawn) | ? | i | ? | i | ? | 23.1µM*
CCOc1cc2[nH]c(=O)n(CCCCC(=O)N3CCN(c4ccc(OC)cc4)CC3)c(=O)c2cc1OCC | . | i | . | i | . | .
CCc1ccc2nc3nc(C)cc(C)c3c(N)c2c1 | 12.6µM* | i | ? | 20.6µM* | 2.91µM* | -13.7%
COc1ccc2c(c1)c1c(c(=O)n(-c3cccc(Cl)c3)c(=O)n1CC(=O)N1CCCC1)n2C | . | i | . | ? | . | .
O=C(NC1CCCc2ccccc21)C1CCN(S(=O)(=O)c2ccccc2F)CC1 (stereo not drawn) | -2.9% | i | 0.5% | 7.31µM* | 13.9% | 2.8%
O=S1(=O)N=C(Nc2cccc(C(F)(F)F)c2)c2ccccc21 | . | i | . | i | . | .
COc1ccc(CNC(=O)C(C#N)c2nc3ccccc3nc2N2CCCC2)cc1 (stereo not drawn) | -4.3% | i | -2.9% | i | ? | 11.6µM*
C=CC[n+]1cccc2cc(Br)ccc21 | . | i | . | i | . | .
COc1ccc(OC)c(NC(=O)Cn2cnc3sc(C)c(S(=O)(=O)N4CCN(c5ccccc5OC)CC4)c3c2=O)c1 | . | i | . | i | . | .
Cc1ccc(C)n1-c1ccc(C(=O)Nc2ccccc2)cc1 | -0.3% | i | -4.6% | i | ? | ?
CCOC(=O)CC1=NN(c2ccccc2)C(=O)/C1=C\c1ccc(OC)cc1OC | -1.1% | i | -22.7% | i | ? | 10.3µM*
CC(=O)Nc1cccc(OCc2c(F)cccc2Cl)c1 | -14.9% | i | -9.6% | i | -18.5% | 28.3%
SMILES | HT1080 IDH1KD tx | KB-3-1 tox | HT1080-NT tox | KB-V1 cytotox | SW480 rerep | MCF10A rerep
Cc1cc(C(=O)Cn2nc(C(=O)O)c3ccccc3c2=O)c(C)n1-c1ccccc1 | -6.9% | i | 5.1% | 16.4µM* | 2.1% | 0.1%
COC(=O)c1sccc1S(=O)(=O)N(CC(=O)NCc1ccc(F)cc1)c1ccc(C)c(C)c1 | . | i | . | i | . | .
O=C(NC(c1ccc2ccccc2n1)c1cccs1)C1CCN(Cc2cccc(C(F)(F)F)c2)CC1 (stereo not drawn) | 16.4µM* | ? | ? | ? | . | .
Cc1occc(=O)c1OC(=O)Nc1ccc(Cl)c(Cl)c1 | ? | ? | 23.1µM* | ? | -9.5% | 18.4µM*
Cc1cc(C)c(S(=O)(=O)N2CCC(N3CCN(Cc4ccccc4)C(=O)C3=O)CC2)c(C)c1 | . | i | . | ? | . | .
CCn1cc(C(=O)NCC(C)C)c(=O)c2cc(F)c(N3CCN(C(=O)c4ccco4)CC3)cc21 | -0.4% | i | -14.7% | 16.4µM* | -1.7% | ?
COc1ccc(N(CC(=O)Nc2ccc(C)cc2)S(=O)(=O)c2c(C)noc2C)cc1 | -12.2% | i | -17.7% | i | -4.4% | 0.3%
COc1cc(/C=N/Nc2ccc(C(=O)O)cc2)ccc1O | -7.3% | i | -0.3% | i | -4.1% | -1.2%
CCCCNS(=O)(=O)c1ccc2nc(SCC(=O)Nc3sccc3C#N)[nH]c2c1 | 20.6µM* | ? | ? | i | 6.6% | ?
COc1ccc(/C=N/NC(=O)c2csc(-n3nc(C)cc3C(F)(F)F)n2)cc1 | 1.4% | 7.31µM* | -7.8% | i | ? | ?
Cc1cc(C)nc(Nc2nc3ccccc3o2)n1 | -1.9% | i | 1.7% | ? | -39.6% | -16.0%
Cc1nc2ccccc2n1CC(O)Cn1c2ccccc2c2ccccc21 (stereo not drawn) | -12.7% | 18.4µM* | -5.5% | ? | ? | ?
Cc1ccc(C(NC(=O)C2CCN(Cc3ccc(Oc4ccccc4)cc3)CC2)c2ccccn2)cc1 (stereo not drawn) | 20.6µM* | i | 14.6µM* | i | . | .
O=C(C[n+]1cccc2cccc(O)c21)c1ccc(F)cc1 | . | i | . | i | . | .
Cc1ccc(S(=O)(=O)c2nnn3c2nc(N2CCC(C)CC2)c2cc(Cl)ccc23)cc1C | . | i | . | i | . | .
